Source: PubChem BioAssay AID1159580 (chemical genetic matrix, 2015)
Where “and” joins values, the source holds several entries; their conditions need not be identical. Equal values may be shown once. Screen size: about 5,500 compounds; about 2,000 (36%) were called active. Inconclusive results (about 18%) are left out. Rule as the data show it: active = normalized growth mostly below about 0.91 (no sharp cut-off); inconclusive = no clear call, values can overlap the other calls; inactive = mostly above about 0.92. The list shows a part of the results.

Assay: chemical genetic growth profiling, strain panel (AID 1159580);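 also: tested at 20 µM; growth read once vehicle control cultures reached saturation at 30 °C; 1 = growth at the plate median or of vehicle wells; lower values mean less growth of the strain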
Conditions: S. cerevisiae deletion strains, growth OD

Measured: normalized growth

CC(C)[C@@H]1CC[C@@H](C)C[C@H]1OC(=O)c1ccccc1
inactive: locus YAL013W, strain DEP1, hits give low values 1.01 | locus YAL021C, strain ccr4, hits give low values 1.01 | locus YAL026C, strain drs2, hits give low values 1.01 | locus YAL030W, strain snc1, hits give low values 1.01 | locus YBL061C, strain skt5, hits give low values 1.01 | locus YBR009C, strain hhf1, hits give low values 0.999 | locus YBR021W, strain FUR4, hits give low values 0.997 | locus YBR023C, strain chs3, hits give low values 1.01 | locus YBR171W, strain sec66, hits give low values 1 | locus YBR229C, strain ROT2, hits give low values 1.01 | locus YBR231C, strain swc5, hits give low values 1.02 | locus YBR279W, strain paf1, hits give low values 1.01 | locus YCL011C, strain gbp2, hits give low values 1 | locus YCL016C, strain dcc1, hits give low values 1.01 | locus YCL029C, strain bik1, hits give low values 0.99 | locus YCL061C, strain MRC1, hits give low values 1 | locus YCL069W, strain vba3, hits give low values 1 | locus YCR088W, strain abp1, hits give low values 1 | locus YDL005C, strain med2, hits give low values 0.991 | locus YDL035C, strain GPR1, hits give low values 0.988 | locus YDL040C, strain nat1, hits give low values 0.993 | locus YDL074C, strain BRE1, hits give low values 0.995 | locus YDL101C, strain DUN1, hits give low values 0.999 | locus YDL134C, strain PPH21, hits give low values 0.962 | locus YDL185W, strain tfp1, hits give low values 0.997 | locus YDL192W, strain arf1, hits give low values 0.929 | locus YDR001C, strain nth1, hits give low values 0.994 | locus YDR069C, strain doa4, hits give low values 0.999 | locus YDR101C, strain arx1, hits give low values 0.978 | locus YDR137W, strain rgp1, hits give low values 0.942 | locus YDR150W, strain NUM1, hits give low values 1.04 | locus YDR159W, strain sac3, hits give low values 1.02 | locus YDR162C, strain NBP2, hits give low values 0.91 | locus YDR195W, strain ref2 0.975 | locus YDR297W, strain sur2, hits give low values 1.01 | locus YDR318W, strain mcm21, hits give low values 0.992 | locus YDR334W, strain swr1, hits give low values 1 | locus YDR335W, strain msn5, hits give low values 1.01 | locus YDR388W, hits give low values 0.999 | locus YDR392W, strain spt3, hits give low values 0.997 | locus YDR502C, strain sam2, hits give low values 0.995 | locus YEL003W, strain gim4, hits give low values 1.02 | locus YEL037C, strain rad23, hits give low values 1.01 | locus YEL061C, strain CIN8 (second series), hits give low values 1.01 | locus YEL061C, strain CIN8, hits give low values 1.03 | locus YER015W, strain faa2, hits give low values 1.01 | locus YER016W, strain bim1, hits give low values 0.999 | locus YER110C, hits give low values 1 | locus YER111C, strain swi4, hits give low values 1.01 | locus YER155C, strain BEM2 (second series), hits give low values 1.02 | locus YER155C, strain BEM2, hits give low values 1.01 | locus YER167W, strain BCK2, hits give low values 1.01 | locus YFR010W, strain ubp6, hits give low values 1.01 | locus YGL078C, strain dbp3, hits give low values 0.971 | locus YGL086W, strain mad1, hits give low values 0.999 | locus YGL167C, strain pmr1, hits give low values 1 | locus YGL173C, strain kem1, hits give low values 1.02 | locus YGL227W, strain vid30, hits give low values 1 | locus YGL240W, strain doc1, hits give low values 1.03 | locus YGL248W, strain PDE1, hits give low values 0.94 | locus YGL253W, strain hxk2, hits give low values 1.01 | locus YGR135W, strain pre9, hits give low values 0.974 | locus YGR252W, strain gcn5, hits give low values 0.959 | locus YHR013C, strain ard1, hits give low values 1.06 | locus YHR027C, strain rpn1, hits give low values 1 | locus YHR030C, strain SLT2, hits give low values 1.02 and 1.01 | locus YHR079C, strain IRE1 (second series), hits give low values 0.997 | locus YHR079C, strain IRE1, hits give low values 1.01 | locus YHR094C, strain hxt1, hits give low values 1 | locus YHR129C, strain ARP1, hits give low values 1.01 | locus YHR142W, strain chs7, hits give low values 0.976 | locus YHR200W, strain rpn10, hits give low values 1.02 | locus YIL066C, strain RNR3, hits give low values 1.01 | locus YIL073C, strain SPO22, hits give low values 0.881 | locus YIL125W, strain kgd1, hits give low values 0.99 | locus YIR030C, strain dcg1, hits give low values 0.996 | locus YJL092W, strain hpr5, hits give low values 1 | locus YJL095W, strain BCK1 (second series), hits give low values 1.01 | locus YJL095W, strain BCK1, hits give low values 0.992 and 1.02 | locus YJL115W, strain asf1, hits give low values 1 | locus YJL129C, strain trk1, hits give low values 0.994 | locus YJL134W, strain LCB3, hits give low values 1.02 | locus YJL154C, strain vps35, hits give low values 0.993 | locus YJL164C, strain tpk1, hits give low values 0.997 | locus YJL166W, strain qcr8, hits give low values 0.984 | locus YJL168C, strain set2, hits give low values 0.986 | locus YJL187C, strain SWE1 (second series), hits give low values 1 | locus YJL187C, strain SWE1, hits give low values 1.01 | locus YJR043C, strain POL32, hits give low values 1.03 | locus YJR066W, strain TOR1, hits give low values 0.951 | locus YKL009W, strain mrt4, hits give low values 0.985 | locus YKL068W, hits give low values 1.01 | locus YKL085W, strain MDH1 (second series), hits give low values 1.01 | locus YKL085W, strain MDH1, hits give low values 1.01 | locus YKL160W, strain elf1, hits give low values 0.998 | locus YKR001C, strain vps1, hits give low values 0.91 | locus YKR026C, strain gcn3, hits give low values 0.977 | locus YKR091W, strain srl3, hits give low values 0.995 | locus YLL001W, strain dnm1, hits give low values 0.993 | locus YLL026W, hits give low values 1 | locus YLL041C, strain sdh2, hits give low values 0.996 | locus YLR027C, strain aat2, hits give low values 1 | locus YLR039C, strain RIC1, hits give low values 0.922 | locus YLR058C, strain SHM2, hits give low values 1.01 | locus YLR102C, strain apc9, hits give low values 1 | locus YLR113W, strain HOG1, hits give low values 1.02 | locus YLR221C, strain rsa3, hits give low values 0.997 | locus YLR258W, strain gsy2, hits give low values 1 | locus YLR262C, strain YPT6 (second series), hits give low values 0.973 | locus YLR262C, strain YPT6, hits give low values 0.981 | locus YLR268W, strain sec22, hits give low values 0.997 | locus YLR320W, strain mms22, hits give low values 1.01 | locus YLR330W, strain CHS5, hits give low values 1.02 | locus YLR342W, strain FKS1 (second series), hits give low values 1.06 | locus YLR342W, strain FKS1, hits give low values 1.01 | locus YLR357W, strain rsc2, hits give low values 1.01 | locus YLR370C, strain arc18, hits give low values 1.01 | locus YLR371W, strain rom2, hits give low values 1 | locus YLR384C, strain iki3, hits give low values 1.03 | locus YLR418C, strain cdc73, hits give low values 1 | locus YML016C, strain PPZ1, hits give low values 1.01 | locus YML032C, strain rad52, hits give low values 1.01 | locus YML120C, strain ndi1, hits give low values 1.02 | locus YML124C, strain tub3, hits give low values 0.999 | locus YMR058W, strain fet3, hits give low values 1.02 | locus YMR078C, strain ctf18, hits give low values 1 | locus YMR125W, strain sto1, hits give low values 0.992 | locus YMR129W, hits give low values 0.999 | locus YMR205C, strain PFK2, hits give low values 1.04 | locus YMR223W, strain ubp8, hits give low values 0.995 | locus YMR231W, strain pep5, hits give low values 1 | locus YMR307W, strain GAS1, hits give low values 0.948 | locus YNL067W, strain RPL9B, hits give low values 1 | locus YNL071W, strain lat1, hits give low values 1 | locus YNL153C, strain GIM3, hits give low values 1.02 | locus YNL183C, strain NPR1, hits give low values 0.946 | locus YNL209W, strain ssb2, hits give low values 1 | locus YNL233W, strain BNI4, hits give low values 1 | locus YNL248C, strain rpa49, hits give low values 0.986 | locus YNL250W, strain rad50, hits give low values 1.02 | locus YNL271C, strain bni1, hits give low values 0.993 | locus YNL298W, strain CLA4, hits give low values 0.992 | locus YNL307C, strain MCK1, hits give low values 1.01 | locus YNL322C, strain KRE1 (second series), hits give low values 1.01 | locus YNL322C, strain KRE1, hits give low values 1.01 | locus YNR049C, strain mso1, hits give low values 1 | locus YNR052C, strain pop2, hits give low values 0.989 | locus YOL012C, strain htz1 1.15 | locus YOL147C, strain pex11, hits give low values 1 | locus YOR001W, strain rrp6, hits give low values 0.999 | locus YOR061W, strain CKA2, hits give low values 1.01 | locus YOR069W, strain VPS5, hits give low values 1.01 | locus YOR070C, strain gyp1, hits give low values 1.01 | locus YOR080W, strain dia2, hits give low values 1.01 | locus YOR083W, strain WHI5, hits give low values 1 | locus YOR106W, strain vam3, hits give low values 0.949 | locus YOR136W, strain idh2, hits give low values 0.996 | locus YOR144C, strain elg1, hits give low values 1 | locus YOR184W, strain ser1, hits give low values 0.921 | locus YOR231W, strain MKK1, hits give low values 1.02 | locus YOR265W, strain rbl2, hits give low values 0.997 | locus YOR270C, strain vph1, hits give low values 1.01 | locus YOR290C, strain snf2, hits give low values 0.979 | locus YOR316C, strain cot1, hits give low values 1 | locus YPL051W, strain arl3, hits give low values 1 | locus YPL078C, strain atp4, hits give low values 0.999 | locus YPL106C, strain sse1, hits give low values 1.02 | locus YPL240C, strain hsp82, hits give low values 1 | locus YPL241C, strain CIN2, hits give low values 1.02 | locus YPL256C, strain CLN2, hits give low values 1.02 | locus YPR119W, strain clb2, hits give low values 0.993 | locus YPR141C, strain kar3, hits give low values 1.01 | locus YPR163C, strain tif3, hits give low values 1 | locus YPR167C, strain met16, hits give low values 0.993 | strain wtn01, hits give low values 1
